Where “and” joins values, the source holds several entries; their conditions need not be identical. Equal entries are not always repeated. Records with an inconclusive call do not appear. Unmarked numbers belong to inactive results. Calls of active or inactive are those of the source. Calls follow the shape of the dose curve; as a rule, active = well fitted curve in the direction sought with a large enough effect in the repeat runs; inconclusive = weak or mixed curves; inactive = no such curve, though single readings can be large; an effect the other way counts as inactive or inconclusive.
% is scaled to controls: 0 for no effect and ±100 for the full control effect; potency is read from the fitted curve at half-maximal effect.

Chain of Luciferin 4-monooxygenase (Photinus pyralis) (P08659 whole entry, looked up): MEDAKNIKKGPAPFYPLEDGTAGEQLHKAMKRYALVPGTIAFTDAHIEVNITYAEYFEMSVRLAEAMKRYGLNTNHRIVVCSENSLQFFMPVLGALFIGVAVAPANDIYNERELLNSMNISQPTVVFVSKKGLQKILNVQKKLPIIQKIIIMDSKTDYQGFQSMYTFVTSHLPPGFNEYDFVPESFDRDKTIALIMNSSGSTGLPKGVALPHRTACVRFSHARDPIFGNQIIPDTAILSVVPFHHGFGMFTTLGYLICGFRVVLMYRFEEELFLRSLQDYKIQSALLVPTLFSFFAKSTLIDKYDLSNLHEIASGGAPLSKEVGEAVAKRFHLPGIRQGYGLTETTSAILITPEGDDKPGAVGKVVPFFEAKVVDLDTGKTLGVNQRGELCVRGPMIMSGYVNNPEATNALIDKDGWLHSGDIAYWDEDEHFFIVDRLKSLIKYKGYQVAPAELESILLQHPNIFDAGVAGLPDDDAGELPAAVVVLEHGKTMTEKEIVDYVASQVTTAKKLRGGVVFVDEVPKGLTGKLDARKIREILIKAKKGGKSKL

Tested on in one assay: not listed separately
Nature of the assay: qHTS assay to identify small molecule antagonists of the retinoic acid receptor (RAR) signaling pathway (AID 1159552; also: nearly all actives have a fitted effect of over 50% in size). Conditions: C3RL4 RARE luciferase reporter, retinol-stimulated, 6 h; series mostly up to 92.4 µM; activity, negative = inhibition: at the top concentration. Summed up:
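Luminescence from a RARE luciferase reporter in C3RL4 cells served as read-out. Cells received compounds together with 1 uM final retinol and incubated 6 hr at 37 C before detection reagent was added for 30 min at room temperature.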
Background: Quantitative high-throughput screening tests each substance at several concentrations.
For `Nc1nc(N)c(N)c(N)n1`, the “activity, negative = inhibition” value is -2.91%.

For `C=CC(=O)[O][Sn]([CH2]CCC)([CH2]CCC)[CH2]CCC`, the Potency was 0.864 µM (active).

Take `c1ccc2c(c1)cc1ccc3cccc4ccc2c1c34`: the “activity, negative = inhibition” value was 90%.

Consider `FC(F)C(F)(F)OCC(Cn1cncn1)c1ccc(Cl)cc1Cl` (stereo unspecified), for which the Potency was 24.2 µM (active).

Consider `ClC(Cl)C(Cl)(Cl)Cl`, for which the “activity, negative = inhibition” value was -9.36%.

Turning to `Brc1cccc(-c2ccccc2)c1`, the “activity, negative = inhibition” value is -2.06%.

In the case of `O=[N+]([O-])c1ccc(Cl)c(Cl)c1Cl`, the “activity, negative = inhibition” value was -12.4%.

Tested on in another assay: not listed separately
As to the kind of experiment: qHTS assay to identify small molecule agonists of the retinoic acid receptor (RAR) signaling pathway (AID 1159553). Conditions: C3RL4 RARE luciferase reporter, agonist, 6 h; series mostly up to 73.3 µM; activation: at the top concentration. Summed up:
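6 hr compound exposure (DMSO vehicle) of overnight-plated C3RL4 RARE-luc cells at 37 C; luminescence quantified after 30 min RT with luciferase reagent.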
With `CC#C[C@]1(O)CC[C@H]2[C@@H]3C[C@H](C)C4=CC(=O)CC[C@]4(C)[C@H]3CC[C@@]21C`, the “activation” value was -7.11%.

Turning to `CN`, the “activation” value is -6.15% [at 94.8 µM].

`BrCCCBr`: the “activation” value is -0.479% [at 94.8 µM].

On to `CN1C2CCC(C)(C)C1CC(OC(=O)C(O)(c1cccs1)c1cccs1)C2` (stereo unspecified), for which the “activation” value was -4.25%.

For `C[C@]12CC[C@H]3[C@@H](CCC4=CC(=O)CC[C@@H]43)[C@@H]1CC[C@@H]2OC(=O)CCc1ccco1`, the “activation” value was -12.3%.

Turning to `[O]=[Cr][O][Cr]=[O]`, the “activation” value is -0.305% [at 94.8 µM].

Consider `Oc1cccc(Cl)c1Cl`, for which the “activation” value was -1.21% [at 94.8 µM].

Regarding `CNC(=O)CSP(=O)(OC)OC`, the “activation” value was 0.126%.

Consider `CN1C(=O)[C@@H](NC(=O)c2cc3ccccc3[nH]2)N=C(c2ccccc2)c2ccccc21`, for which the “activation” value was 1.87%.

With `ClSC(Cl)(Cl)Cl`, the “activation” value was 0.308%.

Regarding `CCCCCCCCCCCCCCn1cc[n+](C)c1`, the “activation” value was 5.57%.

For the molecule `CC(Cl)CCl` (stereo unspecified), the “activation” value was -3.1%.

Consider `Cc1ccn2nc(S(=O)(=O)Nc3c(F)cccc3F)nc2n1`, for which the “activation” value is -0.0414%.

`C[C@H]1[C@H](c2ccc(Cl)cc2)SC(=O)N1C(=O)NC1CCCCC1`: the “activation” value was -4.66%.

`Oc1ccc2[nH]cc(CCCCN3CC=C(c4ccccc4)CC3)c2c1`: the “activation” value is -7.47%.

Consider `CC(C)=CCN1CC[C@@]2(C)c3cc(O)ccc3C[C@@H]1[C@@H]2C`, for which the “activation” value is -6.74%.

For the molecule `Oc1ccc([C@H]2CNCc3c2ccc(O)c3O)cc1O`, the Potency is 23.7 µM (active).

For `O=C(N[C@H]1N=C(c2ccccc2F)c2cccc3c2N(CC3)C1=O)c1cc2ccccc2[nH]1`, the “activation” value is -0.0112%.

Take `CC1(C)C(C=C(Cl)Cl)C1C(=O)OC(C#N)c1ccc(F)c(Oc2ccccc2)c1` (stereo unspecified): the “activation” value was -6.17%.

For the molecule `COC(=O)c1ccccc1S(=O)(=O)NC(=O)Nc1nc(C)nc(OC)n1`, the “activation” value is -0.925%.

With `O=Cc1ccccc1`, the “activation” value was 1.31% [at 94.8 µM].

In the case of `CC(C)c1c(CN(C)C(C)Cc2ccccc2)n(C)n(-c2ccccc2)c1=O` (stereo unspecified), the “activation” value is -8.05%.

Take `O=C(Nc1ccc(F)cc1F)c1cccnc1Oc1cccc(C(F)(F)F)c1`: the “activation” value was -2.41% [at 94.8 µM].

Regarding `O=C(N[C@@H]1N=C(c2ccccc2F)c2cccc3c2N(CC3)C1=O)c1cc2ccccc2[nH]1`, the “activation” value is -5.4%.

For `Nc1ccccc1-c1ccccc1`, the “activation” value was 9.94%.

Consider `CN1[C@@H]2CC[C@H]1CC(O)C2` (stereo partly specified), for which the “activation” value was -0.267% [at 94.8 µM].

For the molecule `Nc1nc(N)c(N)c(N)n1`, the “activation” value is -0.245% [at 94.8 µM].

For `c1ccc2c(c1)cc1ccc3cccc4ccc2c1c34`, the Potency is 11.1 µM (active).

`FC(F)C(F)(F)OCC(Cn1cncn1)c1ccc(Cl)cc1Cl` (stereo unspecified): the “activation” value was -13.8%.

`ClC(Cl)C(Cl)(Cl)Cl`: the “activation” value is 2.95%.

In the case of `Brc1cccc(-c2ccccc2)c1`, the “activation” value was 0.717% [at 94.8 µM].

Tested on in another assay: not listed separately
Nature of the assay: qHTS assay to identify small molecule antagonists of the estrogen related receptor (ERR) signaling pathway from Tox21 library - cell viability counter screen (AID 1224834). Also: nearly all actives have a fitted effect of over 30% in size. As to conditions: ERR reporter cells viability, CellTiter-Fluor, 17.5 h; series mostly up to 92.4 µM; viability change, negative = cytotoxic: at the top concentration. The procedure, abridged: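 Seeded ERR cells were rested 6 h at 37 C/5% CO2 before compounds, positive and negative controls or DMSO were added. Incubation continued for 17.5 h, and viability was then quantified by CellTiter-Fluor fluorescence.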
Turning to `CN`, the “viability change, negative = cytotoxic” value is -0.0159%.

As for `CC(C)C(Nc1ccc(C(F)(F)F)cc1Cl)C(=O)OC(C#N)c1cccc(Oc2ccccc2)c1` (stereo unspecified), the “viability change, negative = cytotoxic” value was -0.292%.

Turning to `CCNS(=O)(=O)C(F)(F)C(F)(F)C(F)(F)C(F)(F)C(F)(F)C(F)(F)C(F)(F)C(F)(F)F`, the “viability change, negative = cytotoxic” value is -5.6%.

Regarding `ClSC(Cl)(Cl)Cl`, the “viability change, negative = cytotoxic” value is -0.547%.

Take `CCCCCCCCCCCCCCn1cc[n+](C)c1`: the Potency was 27.4 µM (active) and 30.3 µM (active).

Turning to `COc1ccc2c3c1O[C@H]1[C@H](O)CC[C@H]4[C@@H](C2)N(C)CC[C@@]341`, the “viability change, negative = cytotoxic” value is 1.68%.

In the case of `CC(Cl)CCl` (stereo unspecified), the “viability change, negative = cytotoxic” value was 1.05%.

As to `CC(C)=CCN1CC[C@@]2(C)c3cc(O)ccc3C[C@@H]1[C@@H]2C`, the “viability change, negative = cytotoxic” value was -2.27%.

For `Oc1ccc([C@H]2CNCc3c2ccc(O)c3O)cc1O`, the “viability change, negative = cytotoxic” value was -7.14% [at 42.5 µM].

For the molecule `[Cl][Hg][c]1ccccc1`, the Potency was 3.44 µM (active).

As for `O=C1C2(Cl)C3(Cl)C4(Cl)C(Cl)(Cl)C5(Cl)C3(Cl)C1(Cl)C5(Cl)C24Cl` (stereo unspecified), the Potency is 53.6 µM (active) and 58.5 µM (active).

On to `CN1[C@@H]2CC[C@H]1CC(O)C2` (stereo partly specified), for which the “viability change, negative = cytotoxic” value is 0.412%.

In the case of `C[C@]12C/C(=C/O)C(=O)C[C@@H]1CC[C@@H]1[C@@H]2CC[C@@]2(C)[C@H]1CC[C@]2(C)O`, the Potency was 55 µM (active).

Take `C=CC(=O)[O][Sn]([CH2]CCC)([CH2]CCC)[CH2]CCC`: the Potency is 3.06 µM (active).

For `c1ccc2c(c1)cc1ccc3cccc4ccc2c1c34`, the “viability change, negative = cytotoxic” value is 11.5%.

Turning to `FC(F)C(F)(F)OCC(Cn1cncn1)c1ccc(Cl)cc1Cl` (stereo unspecified), the Potency was 43 µM (active).

Turning to `Brc1cccc(-c2ccccc2)c1`, the “viability change, negative = cytotoxic” value was 0.673%.

`O=[N+]([O-])c1ccc(Cl)c(Cl)c1Cl`: the “viability change, negative = cytotoxic” value was -1.21%.

The target of the next assay is Luciferin 4-monooxygenase (Photinus pyralis) (UniProt P08659). As to the kind of experiment: qHTS assay to identify small molecule inhibitors of firefly luciferase (AID 1224835). Also: nearly all actives have a fitted effect of over 25% in size. As to conditions: purified P. pyralis luciferase, luminescence inhibition; series mostly up to 115 µM; activity change, negative = inhibition: at the top concentration. Summed up:
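Biochemical qHTS: compounds run as interplate titrations against purified firefly enzyme, with D-luciferin and ATP each at its KM concentration. Light output recorded by CCD imaging.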
As for `CC#C[C@]1(O)CC[C@H]2[C@@H]3C[C@H](C)C4=CC(=O)CC[C@]4(C)[C@H]3CC[C@@]21C`, the “activity change, negative = inhibition” value is -0.325% [at 52.9 µM].

As for `BrCCCBr`, the “activity change, negative = inhibition” value was 0.311%.

As to `CC(C)C(Nc1ccc(C(F)(F)F)cc1Cl)C(=O)OC(C#N)c1cccc(Oc2ccccc2)c1` (stereo unspecified), the “activity change, negative = inhibition” value was -0.235%.

As to `CN1C2CCC(C)(C)C1CC(OC(=O)C(O)(c1cccs1)c1cccs1)C2` (stereo unspecified), the “activity change, negative = inhibition” value was 3.06% [at 52.9 µM].

As for `C[C@]12CC[C@H]3[C@@H](CCC4=CC(=O)CC[C@@H]43)[C@@H]1CC[C@@H]2OC(=O)CCc1ccco1`, the “activity change, negative = inhibition” value is 8.87% [at 52.9 µM].

`[O]=[Cr][O][Cr]=[O]`: the “activity change, negative = inhibition” value is 2.72%.

Consider `CNC(=O)CSP(=O)(OC)OC`, for which the “activity change, negative = inhibition” value is 4.15%.

Regarding `CCNS(=O)(=O)C(F)(F)C(F)(F)C(F)(F)C(F)(F)C(F)(F)C(F)(F)C(F)(F)C(F)(F)F`, the “activity change, negative = inhibition” value was 1.04%.

On to `CN1C(=O)[C@@H](NC(=O)c2cc3ccccc3[nH]2)N=C(c2ccccc2)c2ccccc21`, for which the “activity change, negative = inhibition” value is -2.75% [at 52.9 µM].

For `CCCCCCCCCCCCCCn1cc[n+](C)c1`, the Potency result was “inactive”.

`COc1ccc2c3c1O[C@H]1[C@H](O)CC[C@H]4[C@@H](C2)N(C)CC[C@@]341`: the “activity change, negative = inhibition” value was 1.57%.

`CC(Cl)CCl` (stereo unspecified): the “activity change, negative = inhibition” value is 3.41%.

`Cc1ccn2nc(S(=O)(=O)Nc3c(F)cccc3F)nc2n1`: the “activity change, negative = inhibition” value was 3.24%.

As for `C[C@H]1[C@H](c2ccc(Cl)cc2)SC(=O)N1C(=O)NC1CCCCC1`, the “activity change, negative = inhibition” value was 3.03%.

As for `[Cl][Hg][c]1ccccc1`, the Potency was 6.33 µM (active).

For the molecule `O=C(N[C@H]1N=C(c2ccccc2F)c2cccc3c2N(CC3)C1=O)c1cc2ccccc2[nH]1`, the “activity change, negative = inhibition” value is 0.0635% [at 52.9 µM].

For `CC1(C)C(C=C(Cl)Cl)C1C(=O)OC(C#N)c1ccc(F)c(Oc2ccccc2)c1` (stereo unspecified), the “activity change, negative = inhibition” value was -0.406%.

For `COC(=O)c1ccccc1S(=O)(=O)NC(=O)Nc1nc(C)nc(OC)n1`, the “activity change, negative = inhibition” value is 0.548%.

For `O=Cc1ccccc1`, the “activity change, negative = inhibition” value is -0.354%.

Consider `CC(C)c1c(CN(C)C(C)Cc2ccccc2)n(C)n(-c2ccccc2)c1=O` (stereo unspecified), for which the “activity change, negative = inhibition” value was 3.51% [at 52.9 µM].

`O=C(Nc1ccc(F)cc1F)c1cccnc1Oc1cccc(C(F)(F)F)c1`: the “activity change, negative = inhibition” value was 5.98%.

Regarding `O=C(N[C@@H]1N=C(c2ccccc2F)c2cccc3c2N(CC3)C1=O)c1cc2ccccc2[nH]1`, the Potency is 9.77 µM (active).

Regarding `O=C1C2(Cl)C3(Cl)C4(Cl)C(Cl)(Cl)C5(Cl)C3(Cl)C1(Cl)C5(Cl)C24Cl` (stereo unspecified), the Potency entry is “inactive”.

Regarding `C[C@]12C/C(=C/O)C(=O)C[C@@H]1CC[C@@H]1[C@@H]2CC[C@@]2(C)[C@H]1CC[C@]2(C)O`, the Potency result was “inactive”.

On to `Nc1nc(N)c(N)c(N)n1`, for which the “activity change, negative = inhibition” value is -6.17%.

As for `C=CC(=O)[O][Sn]([CH2]CCC)([CH2]CCC)[CH2]CCC`, the Potency was 35.6 µM (active).

In the case of `c1ccc2c(c1)cc1ccc3cccc4ccc2c1c34`, the Potency is 10.2 µM (active).

For the molecule `FC(F)C(F)(F)OCC(Cn1cncn1)c1ccc(Cl)cc1Cl` (stereo unspecified), the “activity change, negative = inhibition” value was -0.481%.

On to `ClC(Cl)C(Cl)(Cl)Cl`, for which the “activity change, negative = inhibition” value is 4.89%.

In the case of `O=[N+]([O-])c1ccc(Cl)c(Cl)c1Cl`, the “activity change, negative = inhibition” value is -1.83%.
